11 sequences from paper PMC5700166 can be followed below.

Common to all, as to test: protein-binding microarray (PBM); PBM: ~300 nM protein, 6 mM HEPES pH 7.8, 80 mM KCl, 0.5 mM EDTA, 0.5 mM EGTA, 6% glycerol, 35 ng/ul poly-dIdC, 1% milk, 1 h, room temperature; Ap Aiptasia and Nv Nematostella (sea anemones) / Co Capsaspora / Aq Amphimedon (sponge) / Dm Drosophila / Hu human; RHD is the Rel homology domain; high values mean tight binding
Common to all, as to conditions: dsDNA, one strand shown

The target in assay [1] is T1, GST-Ap-NF-kB RHD (Exaiptasia pallida (Aiptasia), UniProt A0A913YAJ5 2-422).
T1 sequence: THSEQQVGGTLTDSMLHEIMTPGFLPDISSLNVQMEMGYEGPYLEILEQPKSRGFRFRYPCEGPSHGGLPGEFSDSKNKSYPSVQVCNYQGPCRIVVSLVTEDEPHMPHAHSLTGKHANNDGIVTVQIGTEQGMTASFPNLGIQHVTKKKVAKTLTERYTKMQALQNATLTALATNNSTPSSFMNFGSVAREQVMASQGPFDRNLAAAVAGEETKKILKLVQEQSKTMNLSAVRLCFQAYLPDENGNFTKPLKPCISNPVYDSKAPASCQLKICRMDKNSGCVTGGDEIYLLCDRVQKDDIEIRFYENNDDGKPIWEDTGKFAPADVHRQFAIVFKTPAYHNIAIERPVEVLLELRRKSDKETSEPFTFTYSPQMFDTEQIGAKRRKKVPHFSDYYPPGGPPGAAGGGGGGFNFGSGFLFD

Assay [2] addresses T2, GST-Nv-NF-kB (Cys allele) (Nematostella vectensis, UniProt E5G601 2-411).
T2 sequence: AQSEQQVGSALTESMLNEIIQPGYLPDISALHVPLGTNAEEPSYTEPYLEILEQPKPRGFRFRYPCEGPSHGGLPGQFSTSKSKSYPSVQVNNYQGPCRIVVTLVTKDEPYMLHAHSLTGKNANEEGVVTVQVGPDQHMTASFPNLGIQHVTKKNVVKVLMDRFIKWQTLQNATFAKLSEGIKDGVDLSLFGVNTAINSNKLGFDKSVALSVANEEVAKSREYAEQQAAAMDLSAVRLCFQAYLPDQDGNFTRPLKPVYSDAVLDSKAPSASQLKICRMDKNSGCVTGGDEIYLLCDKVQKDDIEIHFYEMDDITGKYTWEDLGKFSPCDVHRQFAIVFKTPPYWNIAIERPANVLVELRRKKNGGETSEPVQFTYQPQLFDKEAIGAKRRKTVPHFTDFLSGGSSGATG

Assay [3] has as its target T3, GST-Nv-NF-kB (Ser allele) (Nematostella vectensis, UniProt A7UNT2 2-411).
T3 sequence: T2 sequence with Q21R, C66S, S207N, E215Q, V217A, E225K, A268E, D399E

For assay [4], the target named is T4, GST-Co-NF-kB (Capsaspora owczarzaki, UniProt F1ARL5 200-546).
T4 sequence: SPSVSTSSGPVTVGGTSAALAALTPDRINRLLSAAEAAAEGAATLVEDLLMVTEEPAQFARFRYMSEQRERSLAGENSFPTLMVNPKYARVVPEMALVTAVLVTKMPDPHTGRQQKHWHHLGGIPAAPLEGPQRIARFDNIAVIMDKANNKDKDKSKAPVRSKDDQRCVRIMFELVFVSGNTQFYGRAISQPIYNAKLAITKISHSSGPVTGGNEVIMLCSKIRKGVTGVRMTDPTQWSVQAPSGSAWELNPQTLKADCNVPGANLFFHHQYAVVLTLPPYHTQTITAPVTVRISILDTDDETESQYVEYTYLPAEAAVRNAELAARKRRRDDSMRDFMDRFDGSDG

Assay [5] addresses T5, GST-Dm-Relish (Drosophila melanogaster, UniProt Q94527 99-473).
T5 sequence: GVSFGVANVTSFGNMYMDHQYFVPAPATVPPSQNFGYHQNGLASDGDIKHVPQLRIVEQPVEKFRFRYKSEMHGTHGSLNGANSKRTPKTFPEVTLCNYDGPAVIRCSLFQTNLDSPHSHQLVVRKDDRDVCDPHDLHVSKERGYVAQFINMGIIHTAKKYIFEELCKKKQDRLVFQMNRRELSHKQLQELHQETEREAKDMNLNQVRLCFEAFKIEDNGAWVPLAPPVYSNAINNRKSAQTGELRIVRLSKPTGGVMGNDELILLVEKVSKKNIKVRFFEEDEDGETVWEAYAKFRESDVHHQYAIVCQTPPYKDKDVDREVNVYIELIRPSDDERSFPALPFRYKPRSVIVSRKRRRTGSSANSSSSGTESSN

Assay [6] concerns the target T6, GST-Aq-NF-kB (Amphimedon queenslandica, UniProt A9Y5G7 2-389).
T6 sequence: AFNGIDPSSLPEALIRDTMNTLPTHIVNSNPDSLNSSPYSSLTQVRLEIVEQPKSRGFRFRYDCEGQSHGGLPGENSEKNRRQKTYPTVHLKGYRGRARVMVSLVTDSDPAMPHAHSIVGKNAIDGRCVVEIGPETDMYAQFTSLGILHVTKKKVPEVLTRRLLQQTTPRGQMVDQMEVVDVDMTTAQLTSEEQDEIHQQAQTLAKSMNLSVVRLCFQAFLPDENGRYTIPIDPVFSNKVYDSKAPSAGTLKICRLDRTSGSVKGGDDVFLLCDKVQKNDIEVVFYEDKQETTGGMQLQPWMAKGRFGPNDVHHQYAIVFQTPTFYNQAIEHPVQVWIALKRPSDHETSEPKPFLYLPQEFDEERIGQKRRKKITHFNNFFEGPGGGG

In assay [7] the target is GST-Hu-p50 (Homo sapiens, UniProt P19838 7-356).

Substitutions are numbered along the chain they refer to.

GST-Hu-p50, sequence (P19838 7-356): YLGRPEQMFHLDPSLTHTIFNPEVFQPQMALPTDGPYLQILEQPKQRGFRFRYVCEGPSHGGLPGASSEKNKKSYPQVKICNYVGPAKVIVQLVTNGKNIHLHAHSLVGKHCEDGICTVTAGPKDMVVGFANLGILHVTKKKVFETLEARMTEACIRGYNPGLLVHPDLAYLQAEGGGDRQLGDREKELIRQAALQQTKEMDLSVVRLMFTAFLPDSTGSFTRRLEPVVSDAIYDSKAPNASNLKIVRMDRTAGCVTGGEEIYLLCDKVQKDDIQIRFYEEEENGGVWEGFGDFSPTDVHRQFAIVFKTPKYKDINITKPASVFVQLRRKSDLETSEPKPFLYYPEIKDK

On to “CCGATTAACATCACCTTTTCCCCTGATGTTAATCGGGTCTTGATTCGCTTGACGCTGCTG”, for which the binding signal in assay [1] came to 6.24 z-score; in assay [2], 6.89 z-score; in assay [3], 8.88 z-score; in assay [4], 8.71 z-score; in assay [5] it was 2.77 z-score; in assay [6], 4.69 z-score. Further, in assay [7], the binding signal came out at 5.94 z-score.

Consider “CCGATTAACATCACATATTCCCCTGATGTTAATCGGGTCTTGATTCGCTTGACGCTGCTG”, for which the binding signal in assay [1] was 7.49 z-score; in assay [2] it was 8.81 z-score; in assay [3], 9.04 z-score; in assay [4], 7.39 z-score; in assay [5] it was 4.55 z-score; in assay [6], 6.7 z-score. This sequence showed a binding signal in assay [7] of 5.69 z-score.

Turning to “CCGATTAACATCAAACTACCCCCTGATGTTAATCGGGTCTTGATTCGCTTGACGCTGCTG”, the binding signal stood at 5.45 z-score in assay [1]; 4.01 z-score in assay [2]; 4.35 z-score in assay [3]; 5.82 z-score in assay [4]; 2.49 z-score in assay [5]; 4.3 z-score in assay [6]. Further, the binding signal in assay [7] stood at 4.12 z-score.

For the sequence “CCGATTAACATCAGGGGAAAACCTGATGTTAATCGGGTCTTGATTCGCTTGACGCTGCTG”, the binding signal in assay [1] is 9.38 z-score; in assay [2] it was 10.6 z-score; in assay [3] it was 11.5 z-score; in assay [4], 7.99 z-score; in assay [5], 8.9 z-score; in assay [6] it was 9.77 z-score. This sequence had a binding signal in assay [7] of 6.91 z-score.

As for “CCGATTAACATCAAAAATCTCCCTGATGTTAATCGGGTCTTGATTCGCTTGACGCTGCTG”, the binding signal in assay [1] is 3.7 z-score; in assay [2], 6.51 z-score; in assay [3] it was 6.86 z-score; in assay [4], 3.4 z-score; in assay [5], 2.94 z-score; in assay [6], 6.14 z-score. This sequence showed a binding signal in assay [7] of 4.72 z-score.

For “CCGATTAACATCAGGGGAATACCTGATGTTAATCGGGTCTTGATTCGCTTGACGCTGCTG”, the binding signal is 9.84 z-score in assay [1]; 11.8 z-score in assay [2]; 10.1 z-score in assay [3]; 5.97 z-score in assay [4]; 9.67 z-score in assay [5]; 10.5 z-score in assay [6]. For the same sequence, the binding signal in assay [7] amounted to 6.93 z-score.

As to “CCGATTAACATCAGGGGAACGCATGATGTTAATCGGGTCTTGATTCGCTTGACGCTGCTG”, the binding signal in assay [1] came out at 5.31 z-score; in assay [2] it was 5.4 z-score; in assay [3], 6.49 z-score; in assay [4], 4.99 z-score; in assay [5], 2.68 z-score; in assay [6], 3.75 z-score. In assay [7], this sequence showed a binding signal of 4.2 z-score.

Consider “CCGATTAACATCAGATTCCCCCCTGATGTTAATCGGGTCTTGATTCGCTTGACGCTGCTG”, for which the binding signal in assay [1] stood at 8.5 z-score; in assay [2] it was 7.01 z-score; in assay [3], 8.24 z-score; in assay [4], 10 z-score; in assay [5], 6.72 z-score; in assay [6] it was 6.38 z-score. In addition, the binding signal in assay [7] came out at 7.1 z-score.

Take “CCGATTAACATCAGAAAAACCCCTGATGTTAATCGGGTCTTGATTCGCTTGACGCTGCTG”: the binding signal in assay [1] is 7.98 z-score; in assay [2], 8.56 z-score; in assay [3], 7.56 z-score; in assay [4], 2.03 z-score; in assay [5] it was 9.4 z-score; in assay [6], 7.67 z-score. Moreover, the binding signal in assay [7] is 7.6 z-score.

“CCGATTAACATCACGGGGGAAACTGATGTTAATCGGGTCTTGATTCGCTTGACGCTGCTG”: the binding signal came to 7.25 z-score in assay [1]; 5.82 z-score in assay [2]; 8.94 z-score in assay [3]; 12.2 z-score in assay [4]; 3.91 z-score in assay [5]; 4.97 z-score in assay [6]. The sequence also had a binding signal in assay [7] of 6.34 z-score.

“CCGATTAACATCAGGAGGTCCCCTGATGTTAATCGGGTCTTGATTCGCTTGACGCTGCTG”: the binding signal in assay [1] came out at 5.22 z-score; in assay [2] it was 3.71 z-score; in assay [3], 2.14 z-score; in assay [4] it was 1.57 z-score; in assay [5], 4.16 z-score; in assay [6], 5.29 z-score. For the same sequence, the binding signal in assay [7] is 3.18 z-score.
